An excerpt weighted towards active compounds, which were near 5.2% of everything screened.
Tau fibril ThT = blocks human tau fibril formation measured by thioflavin T; 2.1% of 270,000 active; AID 1460; Potency, µM (titrated, usually from 57.4 µM), actives largely listed as inhibitors; recombinant tau K18 P301L, heparin-induced fibrillization, ThT fluorescence; further: nearly all actives have a fitted effect of over 55% in size
Target sequence (P10636 561-689 P618L limits assumed): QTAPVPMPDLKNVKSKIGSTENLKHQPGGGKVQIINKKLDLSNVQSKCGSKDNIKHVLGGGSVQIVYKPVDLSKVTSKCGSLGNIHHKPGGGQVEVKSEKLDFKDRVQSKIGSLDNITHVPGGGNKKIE
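K18 P301L tau (15 uM + 0.24 uM Alexa 594-tagged), heparin 20 uM, NaOAc pH 7, 6 h 37 C; ThT 30 uM, 1 h RT, ex 450/em 510 nm.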
Tau FP inhib = blocks human tau fibril formation measured by polarization; K18 P301L tau heparin fibrillization, Alexa594 FP, 6 h; AID 1468; P10636; Potency, µM (titrated, usually from 57.7 µM), hits mostly inhibitors; 0.39% of 280,000 active; further: nearly all actives have a fitted effect of over 55% in size
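FP of Alexa 594-tau after heparin (20 uM) induction. Substrate: human K18 P301L, 15 uM unlabeled, 0.24 uM labeled. Buffer 100 mM sodium acetate pH 7. 6 hr, 37 C.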
Sfp PPTase inh = inhibitors of Bacillus subtilis Sfp phosphopantetheinyl transferase; 3.5% of 310,000 active; Potency, µM, usual class: inhibitors; Q9F4F7; AID 1490; Biochemical Sfp PPTase activity, qHTS;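 further: the enzyme is Sfp with the accession as filed and its product quenches rhodamine fluorescence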
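Compounds were incubated with enzyme (final 15 nM) for 15 min at room temperature before substrate addition started the reaction. Fluorescence at 525 nm excitation, 598 nm emission was recorded immediately and after 30 minutes.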
Coupling enz = coupling enzyme interference in Giardia aldolase counter-screen | coupling enzyme system counterscreen, AmpLite Red fluorescence | activity change, negative = inhibition, % at 58.2 µM, hits read low | 0.67% of 290,000 active; in the data active means activity change below about -30%
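Counterscreen lacking aldolase: glyceraldehyde-3-phosphate coupling-enzyme reagent preincubated 10 min at RT with compound (at 57.5 uM final), then substrate/coupling system with AmpLite Red added; fluorescence read at 525/598 nm after 20 min RT.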
Tau fluor counter = counter-screen for tau fibril formation inhibitors | tau K18 P301L (four-repeat tau fragment) Alexa594 fluorescence, heparin fibrillization | Potency, µM (top dose mostly 57.7 µM) | 0.93% of 280,000 active | AID 1463; further: nearly all actives have a fitted effect of over 55% in size
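Human K18 P301L tau (15 uM unlabeled plus 0.24 uM Alexa 594-labeled, final) in 100 mM sodium acetate pH 7 was mixed with compound and 20 uM heparin and incubated 6 hr at 37 C.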
Each line names hits and unclear results; the compound was inactive in the other large screens; [ ] = another dose, or the depositor's remark. Unless noted, the call rests on the fitted dose curve; in most records, active means well fitted curve in the direction sought with a large enough effect; inconclusive means small, poorly fitted or top-dose-only effect, or another doubt; inactive means no such curve, though single readings can be large; an effect the other way counts as inactive or inconclusive.

Cc1ccc(CNC(=O)C2(CC(C)C)C=CCN2C(=O)c2ccccc2)o1 (stereo not drawn)	Tau fibril ThT inconclusive, Sfp PPTase inh 40µM
CC(=O)Oc1ccc(N2C(=O)C3C4C=CC(C5CC45)C3C2=O)cc1[N+](=O)[O-] (stereo not drawn)	Tau fibril ThT inconclusive, Sfp PPTase inh 56µM
CCC(C(=O)NC(N)=O)c1ccccc1 (stereo not drawn)	none (no result: Tau fibril ThT, Tau FP inhib, Coupling enz, Tau fluor counter)
CC(C)C(=O)N1c2ncnn2C2(CCCCC2)[C@@H]2CCCC[C@@H]21	none (no result: Sfp PPTase inh, Coupling enz)
Cc1ccc2[nH]c(=O)c(CN(Cc3ccc4c(c3)OCO4)Cc3nnnn3Cc3ccco3)cc2c1	none
Cc1ccc(-c2nnc(Nc3ccc(O)cc3)c3ccccc23)cc1S(=O)(=O)N1CCCCC1	Tau fluor counter 4.5µM[quencher] (no result: Sfp PPTase inh, Coupling enz)
O=[N+]([O-])c1cc(/C=N/N2CCCCC2)ccc1Cl	Tau fibril ThT inconclusive
Nc1[nH]n2c(=O)cc(-c3ccccc3)nc2c1N=Nc1ccccc1	Tau fibril ThT 5µM, Tau fluor counter inconclusive
N#CC1=C(S)N(c2ccccc2)C(c2ccc(-c3ccc(Cl)c(Cl)c3)o2)NC1=O (stereo not drawn)	Tau fibril ThT 15.8µM, Tau FP inhib 25.1µM, Sfp PPTase inh 35.5µM
CC(=O)Nc1nc(-c2ccccc2)c(-c2ccccc2)o1	none
COc1cc2c(cc1OC)C1N(CC2)C(=O)CCC12C(=O)CCCC2=O (stereo not drawn)	Sfp PPTase inh inconclusive
O=C(CSc1ccccc1C(=O)NCCCN1CCCC1=O)NCc1ccco1	Sfp PPTase inh 44.7µM
COC(=O)c1ccc(C2/C(=C(\O)c3cccc(OC)c3)C(=O)C(=O)N2CCCN(C)C)cc1 (stereo not drawn)	none
N#CC1=C(N)SC(N)=C(C#N)C1C1CC=CCC1 (stereo not drawn)	Sfp PPTase inh 20µM
Cc1sc(-n2c(C)cc(/C=N/n3cnnc3)c2C)c(C#N)c1C	Sfp PPTase inh 20µM
Cc1ccccc1OCC(=O)N(Cc1ccc(N(C)C)cc1)CC1CCCO1 (stereo not drawn)	none (no result: Sfp PPTase inh, Coupling enz)
CCOc1ccc(NC(=O)C(c2ccccn2)N(C(=O)CCl)c2ccc(OC)cc2)cc1 (stereo not drawn)	Sfp PPTase inh 14µM, Coupling enz -43
c1coc(-c2nn3c(Cn4nnc5ccccc54)nnc3s2)c1	Sfp PPTase inh 45µM
NC(Cc1cccc(-c2ccccc2CP(=O)(O)O)c1)C(=O)O (stereo not drawn)	none (no result: Sfp PPTase inh, Coupling enz)
N#C/C(=C\c1ccc(O)c([N+](=O)[O-])c1)C(=O)NCc1ccccc1	Tau fibril ThT 16µM
Cc1cccc(NC2=CC(c3cccc(Br)c3)N(c3cccc(C)c3)C2=O)c1 (stereo not drawn)	none (no result: Sfp PPTase inh, Coupling enz)
Cc1ccc(-c2nc3c(c(=O)[nH]c(=O)n3Cc3ccccc3)n2C)o1	Tau fibril ThT inconclusive, Sfp PPTase inh 10µM
Cc1ccc(CNC(=O)CN2C(=O)CSc3ccc(S(=O)(=O)N(C)C)cc32)cc1	none (no result: Sfp PPTase inh, Coupling enz)
CC(C)Oc1ccc(CNC(=O)C2CCCCN2S(=O)(=O)c2ccc(F)cc2)cc1 (stereo not drawn)	none (no result: Sfp PPTase inh, Coupling enz)
CCC(=O)NC(c1ccc(OC)c(OC)c1)c1cc(Cl)c2cccnc2c1O (stereo not drawn)	Sfp PPTase inh 56µM
CC[C@H](C)[C@H](NC(=O)[C@H](Cc1ccccc1)NC(=O)[C@H](CC(C)C)NC(=O)[C@H](CCSC)NC(=O)[C@H](CCC(=O)O)NC(=O)[C@H](CCC(=O)O)NC(=O)[C@H](CC(=O)O)NC(=O)[C@H](CO)NC(=O)[C@@H]1CCCN1C(=O)[C@H](CCCCN)NC(=O)[C@@H](N)[C@@H](C)O)C(=O)N[C@@H](Cc1ccc(O)cc1)C(=O)NCC(=O)N[C@@H](Cc1cnc[nH]1)C(=O)N[C@@H](Cc1ccc(O)cc1)C(=O)N[C@@H](CCCCN)C(=O)N[C@@H](CCC(N)=O)C(=O)N[C@@H](C)C(=O)N[C@H](C(=O)N[C@H](C(=O)NCC(=O)N[C@@H](CC(=O)O)C(=O)N[C@H](C(=O)N[C@@H](CC(N)=O)C(=O)N[C@H](C(=O)N[C@@H](CCC(=O)O)C(=O)N[C@@H](CCCNC(=N)N)C(=O)N1CCC[C@H]1C(=O)NCC(=O)N[C@@H](CCSC)C(=O)N[C@@H](CC(C)C)C(=O)N[C@@H](CC(=O)O)C(=O)N[C@@H](Cc1ccccc1)C(=O)N[C@H](C(=O)O)[C@@H](C)O)[C@@H](C)O)[C@@H](C)CC)C(C)C)[C@@H](C)O	none (no result: Tau fibril ThT, Tau FP inhib, Tau fluor counter)
O=C(Nc1ccccc1N1CCOCC1)c1cc2ccccc2o1	none (no result: Tau fibril ThT, Tau FP inhib, Tau fluor counter)
CC(=O)N[C@@H](CCC(=O)O)C(=O)O	none (no result: Tau fibril ThT, Tau FP inhib, Coupling enz, Tau fluor counter)
O=C(CSc1nc(O)cc(=O)[nH]1)C1CC1	Sfp PPTase inh 71µM
CCc1ccccc1N1CC(c2nc3ccccc3n2CCC2CCCCC2)CC1=O (stereo not drawn)	Tau fibril ThT inconclusive (no result: Sfp PPTase inh, Coupling enz)
O=[N+]([O-])c1ccccc1/C=C\C=N\N1CCN(c2ccccc2)CC1	Tau fibril ThT 13µM, Tau fluor counter inconclusive
Cc1ccc(-n2nc(-c3ccco3)cc2C(=O)O)c(C)c1	Tau fibril ThT inconclusive, Sfp PPTase inh 10µM
CCOC(=O)NC(N(O)c1cccc(Cl)c1)C(Cl)(Cl)Cl (stereo not drawn)	Tau fibril ThT inconclusive, Tau FP inhib inconclusive, Sfp PPTase inh 11.2µM
C=CCSSSCC=C	Sfp PPTase inh 40µM
Cc1ccc(/C=C(\C#N)C(=O)Nc2ccc(Br)cc2)o1	Tau FP inhib inconclusive (no result: Sfp PPTase inh, Coupling enz)
CCOC(=O)NC(=O)CSc1cc(C)c2cc(C)cc(C)c2n1	Tau fibril ThT inconclusive, Sfp PPTase inh 45µM
N#Cc1ccccc1S(=O)(=O)N1CCN(CC(O)COc2ccccc2F)CC1 (stereo not drawn)	Sfp PPTase inh 56µM (no result: Tau fibril ThT, Tau FP inhib, Tau fluor counter)
CCC(C)Sc1oc(-c2ccco2)nc1S(=O)(=O)c1ccc(C)cc1 (stereo not drawn)	Tau fibril ThT inconclusive, Tau fluor counter inconclusive (no result: Sfp PPTase inh, Coupling enz)
Cc1ccc(C2=C/C(=C/c3cccnc3)C(=O)O2)c(C)c1	Tau fibril ThT inconclusive, Tau FP inhib inconclusive, Sfp PPTase inh 50µM, Coupling enz -35
CN(Cc1cccs1)c1ncnc2sccc12	Sfp PPTase inh 79.4µM
CCOc1ccc(NC(=O)c2ccc(NC(=O)N3CCSc4ncccc43)cc2)cc1	none (no result: Sfp PPTase inh, Coupling enz)
COC(=O)C1=C(CS(=O)(=O)c2ccc(C)cc2C)NC(=O)NC1c1ccc(C)cc1 (stereo not drawn)	none (no result: Sfp PPTase inh, Coupling enz)
O=C(Nc1ccc(Cl)c(Cl)c1)Nc1nccs1	Tau fibril ThT inconclusive, Tau FP inhib 14µM, Sfp PPTase inh 56µM, Tau fluor counter inconclusive
COC(=O)c1ccccc1CSc1nsc(C)c1C#N	Sfp PPTase inh 50µM (no result: Tau fibril ThT, Tau FP inhib, Tau fluor counter)
Cc1ccc(OCCOCCN2CCCCC2)c([N+](=O)[O-])c1	Sfp PPTase inh 56.2µM
CCC[C@@H]1CC(C(=O)NC(C2O[C@H](SC)C(OP(=O)(O)O)[C@H](O)[C@H]2O)[C@H](C)Cl)N(C)C1 (stereo partly drawn)	none (no result: Tau fibril ThT, Tau FP inhib, Tau fluor counter)
O=[N+]([O-])c1ccccc1/C=N\N1CCN(c2ccccc2)CC1	Tau fibril ThT 11µM, Tau fluor counter inconclusive
Cc1ccc(C)c(N(C)C(=O)C2CCN(S(=O)(=O)c3cccc4nsnc34)CC2)c1	none (no result: Sfp PPTase inh, Coupling enz)
Fc1ccc(-c2nc3nc4ccccc4nc3n2Cc2ccco2)cc1	Tau fibril ThT inconclusive, Sfp PPTase inh 18µM
COc1cc(NC(=O)Nc2ccccc2OC)c(OC)cc1NC(=O)CN1CCCCC1	Tau fibril ThT inconclusive, Tau FP inhib inconclusive, Tau fluor counter inconclusive
CCc1cccc(C)c1NC(=O)Cn1c(=O)cc(C)c2c(C)nn(-c3cccc(F)c3)c21	none (no result: Sfp PPTase inh, Coupling enz)
COc1ccc(C2CC(=O)c3c([nH]c(C(=O)OC4CCCCCC4)c3C)C2)cc1OC (stereo not drawn)	none (no result: Sfp PPTase inh, Coupling enz)
O=C1NC(c2ccc(Cl)c([N+](=O)[O-])c2)Nc2ccccc21 (stereo not drawn)	none
COc1ccc(-n2cccc2/C=C2/NC(=O)N(c3cccc(Cl)c3)C2=O)cc1	none
CN=CC1=C(O)c2ccccc2C1=O	none
